Measurements: the supplement of paper PMC12645437, “Orthogonal IMiD-Degron Pairs Induce Selective Protein Degradation in Cells” (ACS Chemical Biology, 2025)
The full ranking holds about 8,300 sequences; the median of “log2 fold change of degron read counts, EGFP-low vs EGFP+ sorted cells (limma voom), compound-induced degradation” is about -1.1, and the highest 2% start at about 3.2. This is one part of a sample in which the highest values are shown more often than they occur.

T1: CRBN, Q96SW2
T1 chain: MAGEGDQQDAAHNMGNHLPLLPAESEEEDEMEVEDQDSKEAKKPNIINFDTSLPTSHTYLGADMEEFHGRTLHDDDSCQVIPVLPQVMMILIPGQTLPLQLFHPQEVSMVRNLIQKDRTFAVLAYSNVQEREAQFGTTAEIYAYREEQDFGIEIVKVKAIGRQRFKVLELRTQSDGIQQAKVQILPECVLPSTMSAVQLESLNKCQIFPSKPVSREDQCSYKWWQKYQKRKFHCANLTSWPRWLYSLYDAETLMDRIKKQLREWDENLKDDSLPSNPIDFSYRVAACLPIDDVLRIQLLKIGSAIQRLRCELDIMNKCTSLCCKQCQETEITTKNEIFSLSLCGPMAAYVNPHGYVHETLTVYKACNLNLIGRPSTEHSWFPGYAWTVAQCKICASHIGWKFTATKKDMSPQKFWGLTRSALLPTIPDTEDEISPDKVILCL

B1: 46F_47H_49D_50Q_52G_53A_54C_55F_67L_, Q9UKT9 (peptide)
chain: FHCDQCGACFTQKGNLLRHIKL
B2: 46F_47I_49P_50I_52G_53A_54I_55F_67L_, Q9UKT9 (peptide)
chain: FICPICGAIFTQKGNLLRHIKL
B3: 46F_47I_49P_50I_52G_53R_54H_55F_67L_, Q9UKT9 (peptide)
chain: FICPICGRHFTQKGNLLRHIKL
B4: 46F_47Y_49D_50V_52G_53A_54T_55F_67L_, Q9UKT9 (peptide)
chain: FYCDVCGATFTQKGNLLRHIKL
B5: 46F_47H_49E_50V_52G_53A_54R_55F_67L_, Q9UKT9 (peptide)
chain: FHCEVCGARFTQKGNLLRHIKL
B6: 46F_47S_49E_50V_52G_53A_54R_55F_67L_, Q9UKT9 (peptide)
chain: FSCEVCGARFTQKGNLLRHIKL
B7: 46F_47R_49E_50V_52G_53A_54R_55F_67L_, Q9UKT9 (peptide)
chain: FRCEVCGARFTQKGNLLRHIKL
B8: 46F_47T_49E_50V_52G_53A_54L_55F_67L_, Q9UKT9 (peptide)
chain: FTCEVCGALFTQKGNLLRHIKL
B9: 46F_47T_49E_50V_52G_53A_54R_55F_67L_, Q9UKT9 (peptide)
chain: FTCEVCGARFTQKGNLLRHIKL

Target: T1, CRBN, Q96SW2
Experiment: log2 fold change of degron read counts, EGFP-low vs EGFP+ sorted cells (limma voom), compound-induced degradation; higher = more compound-induced degradation of the degron-EGFP fusion; degrons are variants of IKZF1/3 zinc finger 2; compound dose not given here
Conditions: Jurkat, 18 h
[1] = compound: compound 19 (5-tert-butyl-thalidomide)
[2] = compound: compound 22 (5-morpholino-thalidomide)
[3] = compound: compound 33 (diphenyl IMiD analogue)
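Further: pooled lentiviral library of zinc finger degron-EGFP fusions in mCherry-positive Jurkat cells, FACS-sorted after compound exposure, with degron abundance counted by next-generation sequencing.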

Sequence | log2 fold change of degron read counts [1] | log2 fold change of degron read counts [2] | log2 fold change of degron read counts [3] | log2 fold change of degron read counts (compound: thalidomide)
B1 | -1.69 | -1.96 | -2.17 | -2.89
B2 | -1.09 | 0.608 | 1.82 | 1.64
B3 | -1.55 | -0.572 | -0.548 | 0.569
B4 | 2.06 | 2.82 | 0.691 | -1.49
B5 | 2.39 | 2.38 | 0.473 | 0.568
B6 | 3.53 | 2.6 | 0.369 | 2.08
B7 | -1.49 | -2.37 | -0.456 | 0.516
B8 | -0.893 | -0.862 | 0.362 | 0.612
B9 | 1.77 | 3.04 | 1.75 | 3.26
